Where “and” joins values, the source holds several entries; their conditions need not be identical. Identical values can stand only once.
biological target: C-X-C chemokine receptor type 6 (Homo sapiens) (UniProt O00574); experiment: antagonism of CXCR6 versus CXCR5 signaling – cell-based, CHO-K1 PathHunter beta-arrestin, luminescence, set 4, selectivity assay for CXCR6 antagonist project, profiling panel (AID 651919); conditions: run 2, at 79 µM (top of the series)
Sequence (O00574 whole entry, looked up): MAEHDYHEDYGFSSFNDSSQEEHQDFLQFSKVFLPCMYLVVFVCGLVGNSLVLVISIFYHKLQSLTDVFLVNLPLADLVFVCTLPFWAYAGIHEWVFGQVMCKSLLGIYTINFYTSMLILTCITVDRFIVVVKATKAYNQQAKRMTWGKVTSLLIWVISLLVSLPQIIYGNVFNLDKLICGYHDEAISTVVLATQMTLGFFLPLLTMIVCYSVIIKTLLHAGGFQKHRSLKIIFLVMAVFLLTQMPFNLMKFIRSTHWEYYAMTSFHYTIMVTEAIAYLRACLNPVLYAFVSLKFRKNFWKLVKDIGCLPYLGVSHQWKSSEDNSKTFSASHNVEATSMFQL

| Compound | inhibition |
| --- | --- |
| COc1ccc(NC(=O)CN2C3CCCC2CC(NC(=O)c2ccc4c(c2)OCO4)C3)cc1 (centres undefined) | 4.54% |
| O=C(CN1C2CCCC1CC(NC(=O)c1ccc3c(c1)OCO3)C2)Nc1ccc(Cl)cc1 (centres undefined) | -3.16% |
| COc1cc(C(=O)NC2CC3CCCC(C2)N3CC(=O)Nc2ccc(F)cc2)cc(OC)c1OC (centres undefined) | 81.3% |
| COc1ccc(NC(=O)CN2C3CCCC2CC(NC(=O)c2cccc(OC)c2)C3)cc1 (centres undefined) | -0.0157% |
| COc1ccc(C(=O)NC2CC3CCCC(C2)N3CC(=O)Nc2ccccc2)cc1 (centres undefined) | 8.56% |
| COc1ccc(NC(=O)CN2C3CCCC2CC(NC(=O)c2cc(OC)c(OC)c(OC)c2)C3)cc1 (centres undefined) | 61.4% |
| Cc1ccc(NC(=O)CN2C3CCCC2CC(NC(=O)c2ccc4c(c2)OCO4)C3)cc1 (centres undefined) | 5.62% |
| COc1ccc(NC(=O)CN2C3CCCC2CC(NC(=O)c2cc(OC)cc(OC)c2)C3)cc1 (centres undefined) | -0.62% |
| COc1cc(OC)cc(C(=O)NC2CC3CCCC(C2)N3CC(=O)Nc2ccc(Cl)cc2)c1 (centres undefined) | -8.8% |
| COc1ccccc1NC(=O)CN1C2CCCC1CC(NC(=O)c1cc(OC)c(OC)c(OC)c1)C2 (centres undefined) | 98.2% |
| COc1cccc(C(=O)NC2CC3CCCC(C2)N3CC(=O)Nc2ccc(C)cc2)c1 (centres undefined) | 3.25% |
| COc1cc(C(=O)NC2CC3CCCC(C2)N3CC(=O)Nc2ccc(Cl)cc2)cc(OC)c1OC (centres undefined) | 90.4% |
| COc1cc(C(=O)NC2CC3CCCC(C2)N3CC(=O)Nc2ccccc2Cl)cc(OC)c1OC (centres undefined) | 100% and 99.1% |
| COc1ccc(C(=O)NC2CC3CCCC(C2)N3CC(=O)Nc2ccc(Cl)cc2)cc1 (centres undefined) | -10.3% |
| COc1ccc(C(=O)NC2CC3CCCC(C2)N3CC(=O)Nc2ccc(F)cc2)cc1 (centres undefined) | -0.539% |
| COc1cccc(C(=O)NC2CC3CCCC(C2)N3CC(=O)Nc2ccccc2)c1 (centres undefined) | 8.64% |
| COc1cc(OC)cc(C(=O)NC2CC3CCCC(C2)N3CC(=O)Nc2ccccc2)c1 (centres undefined) | 3.13% |

| Compound | inhibition |
| --- | --- |
| COc1cc(C(=O)NC2CC3CCCC(C2)N3CC(=O)Nc2ccccc2)cc(OC)c1OC (centres undefined) | 94% and 90.4% |
| COc1ccc(C(=O)NC2CC3CCCC(C2)N3CC(=O)Nc2ccccc2)cc1OC (centres undefined) | 30.3% |
| COc1cccc(C(=O)NC2CC3CCCC(C2)N3CC(=O)Nc2ccc(F)cc2)c1 (centres undefined) | 2.48% |
| COc1cccc(C(=O)NC2CC3CCCC(C2)N3CC(=O)Nc2ccc(Cl)cc2)c1 (centres undefined) | -8.76% |
| COc1ccc(C(=O)NC2CC3CCCC(C2)N3CC(=O)Nc2ccc(F)cc2)cc1OC (centres undefined) | 29.3% |
| COc1cc(OC)cc(C(=O)NC2CC3CCCC(C2)N3CC(=O)Nc2ccc(F)cc2)c1 (centres undefined) | -4.2% |
| COc1ccc(C(=O)NC2CC3CCCC(C2)N3CC(=O)Nc2ccc(Cl)cc2)cc1OC (centres undefined) | 14.6% |
| O=C(CN1C2CCCC1CC(NC(=O)c1ccc3c(c1)OCO3)C2)Nc1ccccc1 (centres undefined) | 5.06% |
| O=C(CN1C2CCCC1CC(NC(=O)c1ccccc1)C2)Nc1ccccc1 (centres undefined) | 7.76% |
| COc1cc(C(=O)NC2CC3CCCC(C2)N3CC(=O)Nc2ccc(C)cc2)cc(OC)c1OC (centres undefined) | 77.6% |
| O=C(CN1C2CCCC1CC(NC(=O)c1ccc3c(c1)OCO3)C2)Nc1ccc(F)cc1 (centres undefined) | -2.79% |
| COc1ccc(CN2C3CCCC2CC(NC(=O)c2cc(OC)c(OC)c(OC)c2)C3)cc1 (centres undefined) | 56.8% |
| COc1ccc(C(=O)NC2CC3CCCC(C2)N3CC(=O)Nc2ccc(C)cc2)cc1 (centres undefined) | 6.15% |
| COc1ccc(NC(=O)CN2C3CCCC2CC(NC(=O)c2ccc(OC)c(OC)c2)C3)cc1 (centres undefined) | -3.76% |
| COc1ccc(C(=O)NC2CC3CCCC(C2)N3CC(=O)Nc2ccc(C)cc2)cc1OC (centres undefined) | 4.86% |
| COc1ccc(NC(=O)CN2C3CCCC2CC(NC(=O)c2ccc(OC)cc2)C3)cc1 (centres undefined) | 4.54% |
| COc1cc(OC)cc(C(=O)NC2CC3CCCC(C2)N3CC(=O)Nc2ccc(C)cc2)c1 (centres undefined) | 55.4% |
